# Compound activity from PubChem BioAssay.
# In the library only some 0.55% were active in any assay of this set; here they are far more common.
# TSHR antag = blocks TSH signaling through the human TSH receptor; P16473; TSHR-expressing cells, TSH-stimulated cAMP HTRF, 2 h; hits give low values; activity change, negative = inhibition, % at 11.5 µM; 0.2% of 330,000 active; AID 504810;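 active means activity change below a set negative limit, meaning inhibition stronger than a set level, cut at about -70% in these data; inconclusive means activity change between two set negative limits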
# Target sequence (P16473 whole entry, looked up): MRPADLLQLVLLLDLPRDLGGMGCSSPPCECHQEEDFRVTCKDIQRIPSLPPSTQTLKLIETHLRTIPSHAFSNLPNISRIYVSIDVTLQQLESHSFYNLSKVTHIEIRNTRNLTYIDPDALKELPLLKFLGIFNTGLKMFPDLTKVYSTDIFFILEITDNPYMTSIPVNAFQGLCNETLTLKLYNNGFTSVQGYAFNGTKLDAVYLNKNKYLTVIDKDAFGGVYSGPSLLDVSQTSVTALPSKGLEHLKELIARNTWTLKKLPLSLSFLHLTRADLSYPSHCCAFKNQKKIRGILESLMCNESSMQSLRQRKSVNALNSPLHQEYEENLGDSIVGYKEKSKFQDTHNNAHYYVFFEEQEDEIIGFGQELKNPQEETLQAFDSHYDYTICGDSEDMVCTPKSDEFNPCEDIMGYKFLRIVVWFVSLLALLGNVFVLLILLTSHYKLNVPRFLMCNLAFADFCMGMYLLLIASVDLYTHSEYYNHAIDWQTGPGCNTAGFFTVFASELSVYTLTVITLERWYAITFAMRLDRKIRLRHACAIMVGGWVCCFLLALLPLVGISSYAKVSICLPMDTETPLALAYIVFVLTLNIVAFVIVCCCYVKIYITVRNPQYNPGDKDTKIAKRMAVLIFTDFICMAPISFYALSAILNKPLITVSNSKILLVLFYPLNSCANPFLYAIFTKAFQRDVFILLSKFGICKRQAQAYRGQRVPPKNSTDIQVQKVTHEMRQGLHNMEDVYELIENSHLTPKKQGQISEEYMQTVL
#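 Cell-based HTRF cAMP assay; TSHR cells + compound, TSH EC80 (4nM final), 2 h, 37 deg C. Lysis with anti-cAMP cryptate and cAMP-d2, 30 min RT, read 665/620 nm.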
# Glioma ERSR ind = induces the endoplasmic reticulum stress response in human glioma cells; AID 602332; 0.02% of 420,000 active; Potency, µM, most hits filed as activators; U87-MG GRP78 promoter luciferase reporter, 16 h; further: series mostly up to about 76 µM; nearly all actives have a fitted effect of over 35% in size
#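 ERSR induction read as luciferase luminescence (Bright-Glo, 10 min at room temperature) in stably transfected human U87-MG glioma cells exposed to compounds for 16 h, using GRP78 as sensor.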
# pAkt inh = blocks phosphorylation of Akt; Neuro2A IGF-stimulated pAkt S473 HTRF, 20 min; hits give low values; activity change, % for hits at 50 µM; 0.32% of 360,000 active; AID 651550; in the data active means activity change below about -80%; inconclusive means mostly about -51% to -80%
#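 Neuro2A cells (4,500/well, DMEM with 0.5% FBS) were treated with compound at a single 50 µM final concentration, stimulated with 6 nM IGF for 20 min at 37 °C, and lysed. Phospho-Akt Ser473 was read by HTRF as 665/615 ratio ×10^4.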
# TCR act = T cell receptor activation; primary human leukocytes, anti-CD3, IL-2 HTRF, 48 h; Potency, µM (highest dose often 9.22 µM), usual class: activators; 330,000 tested, under 10 active; AID 504894
#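 48 hr co-incubation of compounds, a-CD3 beads and primary human leukocytes; IL-2 quantified homogeneously by HTRF with anti-IL-2 K and d2 conjugates.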
# LDHA block = LDHA (human) enzyme inhibition; P00338; purified LDHA, NADH/diaphorase-resazurin fluorescence; hits give low values; activity change, % (values are at about 110 or 230 µM); 0.15% of 480,000 active; AID 1347041; in the data active means activity change below about -30%; inconclusive means mostly about -25% to -30%
#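 Enzyme activity of human lactate dehydrogenase 5 (2 nM; 0.06 mM NADH, 0.2 mM pyruvate, 5 min, RT) is measured via a resazurin/diaphorase fluorescence readout of residual NADH.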
# RGS4 inhibitor = inhibitors of human regulator of G protein signaling 4; Transcreener GDP fluorescence polarization, RGS4-accelerated GTP hydrolysis; Potency, µM (top dose mostly 114 µM), most hits filed as inhibitors; P49798; 0.039% of 390,000 active; further: nearly all actives have a fitted effect of over 75% in size
#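 MLSMR compounds (23 nl, pin-transferred) preincubated 10 min at room temperature with a 500nM (2x) first reagent, then RGS4 at 900nM (2x) plus Transcreener GDP mix added; fluorescence polarization (620/688 nm) read before and after 90 min at 30 °C.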
# Numbers stand for hits; – = inactive; ? = inconclusive; · = not tested or not shown; ! = a repeat was not active; [ ] = dose if it differs, or a comment. Unless noted, the call rests on the fitted dose curve; in most records, active means well fitted curve in the direction sought with a large enough effect; inconclusive means small, poorly fitted or top-dose-only effect, or another doubt; inactive means no such curve, though single readings can be large; an effect the other way counts as inactive or inconclusive.
SMILES,TSHR antag,Glioma ERSR ind,pAkt inh,TCR act,LDHA block,RGS4 inhibitor
CCc1ccc(CN2CCN(C(=O)c3ccco3)CC2)cc1,–,–,–,–,?,–
COc1ccc(NC(=O)c2c(NC(=O)COc3ccccc3)sc3c2CCC(C(C)(C)C)C3)cc1 (stereo not given),·,–,·,·,–,–
O=C(c1ccc2snnc2c1)N1CCCCC1,–,–,–,–,–,–[11.4 µM]
O=C1CCCC2=C1C(c1ccccc1F)n1nc(SCc3ccc(C(=O)O)cc3)nc1N2 (stereo not given),·,·,·,·,–,·
CC(=O)c1cccc(NS(=O)(=O)c2ccc(N/C=C/C(=O)c3ccc(F)cc3)cc2)c1,-73,–,–,–,–,–
CCN(CC)S(=O)(=O)c1ccc(-c2nc(C#N)c(NC3CC3)o2)cc1,·,·,·,·,–,·
O=C(/C=C/Nc1ccc(OC(F)(F)F)cc1)C(F)(F)F,–,–,-127%,–,–,–
CCOC(=O)C1C(=O)CC(C)(O)C(C(=O)OCC)C1c1cccs1 (stereo not given),–,–,-108.6%,–,–,–
CC(C)CCNC(=S)Nc1ccccc1,·,·,·,·,–,·
COc1ccc(CN2CCN(Cc3cccc(OC)c3OC)CC2)cc1,·,·,·,·,–,·
O=C(O)C1=CC(=C(c2ccc(O)c(C(=O)O)c2)c2ccc(O)c(C(=O)O)c2)C=CC1=O,–,–,·,·,-75,11µM
Cc1cc2c(s1)CCc1cc(C(=O)NC3CCCC3)sc1-2,·,·,·,·,–,·
Cc1nc(SCC(=O)Nc2cccc3ccccc23)oc1C,·,·,·,·,–,·
CCCCC(=O)N(CCOC)c1nnc(-c2ccc(OC)cc2)s1,–,–,-103%,–,–,–[11.4 µM]
CCOC(=O)c1nnc(-c2ccccc2)nc1Oc1ccc(Cl)cc1,–,–,-119.3%,–,–,–
Nc1nccnc1C(=O)NCc1ccc(N2CCc3ccccc3C2)nc1,·,·,·,·,–,·
O=[N+]([O-])c1c(Nc2ccccc2Cl)cc(Cl)c2nonc12,·,·,·,·,–,·
Cc1cc(C)n(CC(O)Cn2c3ccccc3c3ccccc32)n1 (stereo not given),–,–,–,–,–,–
O=c1c2[nH]c3ccccc3c2ncn1Cc1ccccn1,–,–,–,–,–,–
COc1cccc(C2C(C(=O)c3ccco3)=C(O)C(=O)N2CCN(C)C)c1OC (stereo not given),–,–,–,–,–,–
Cc1cc(N)n(-c2ncnc3scc(-c4ccc(Cl)cc4)c23)n1,–,–,-82%,–,–,–
O=C(CN1CCN(S(=O)(=O)c2ccc3ccccc3c2)CC1)N1CCc2ccccc2C1,–,–,–,–,–,–
CCCn1c(=O)c(C(=O)Nc2ccccc2C(=O)OC)c(O)c2ccccc21,–,–,-104%,–,–,–
CCCC(=O)NCCc1nc2ccccc2n1C,–,–,-124%,–,–,–
COc1ccc2nc(C(=O)NC(C3CC3)C3CC3)ccc2c1,·,·,·,·,–,·
SMILES,TSHR antag,Glioma ERSR ind,pAkt inh,TCR act,LDHA block,RGS4 inhibitor
CCOC(=O)C1=C(C)N(C2CCCCC2)C(=O)C1,–,–,-101%,–,–,–
CCOC(=O)c1ccc(Oc2c(C)oc3cc(OCC(=O)c4ccc(OC)cc4)ccc3c2=O)cc1,·,·,·,·,–,·
COc1ccccc1NC(=O)CSc1nnc(Cc2cccn2C)n1CCc1ccccc1,–,–,-83%,–,–,–
C[n+]1cnn2c1SCC1(COC1)C2,–,–,·,–,-58,–
CCN1CCN(CC(=O)Nc2c(OC)cccc2OC)CC1,–,–,–,–,-31,–
CCN(C(=O)CCS(=O)(=O)c1ccc(Br)cc1)c1ccc2c(c1)OCO2,–,–,-108%,–,–,–
O=C(OCC(=O)N(Cc1ccccc1)Cc1ccccc1)c1ccc2ccccc2n1,·,·,·,·,-37,·
O=c1c2[nH]c3ccccc3c2ncn1Cc1ccncc1,–,–,-94.4%,–,–,–
CC1CCN(C(=S)NC(=O)c2ccccc2)CC1,–,–,-111%,–,–,–
O=c1oc(C2(O)CCCCC2)cc2ccc(Br)cc12,–,–,–,–,–,–
Cc1ccc(/C=C/C(=O)NC2CCc3ccccc32)o1 (stereo not given),·,·,·,·,–,·
C=Cc1c(C)c2cc3[nH]c(cc4nc(cc5nc(cc1[nH]2)C(C)=C5CCC(=O)O)C(CCC(=O)O)=C4C)c(C)c3C=C,–,–,–,–,–,9.5µM!
CC1=C(CCC(=O)O)c2cc3nc(cc4[nH]c(cc5[nH]c(cc1n2)c(C)c5C(C)O)c(C)c4C(C)O)C(C)=C3CCC(=O)O (stereo not given),·,–,·,·,·,·
CCOc1ccc(NC(=O)CN2CCN(CC(=O)Nc3ccc(F)cc3)CC2)cc1,–,–,-117%,–,–,–
CC1(C)CC(=O)C(Sc2ccccc2[N+](=O)[O-])=C(O)C1,–,–,–,–,-78,–
Cc1cc(=O)oc2cc(OCCC(C)C)ccc12,·,·,·,·,–,·
CCCn1c(=O)[nH]c2ccccc21,–,–,·,–,–,–
Cc1nnc(SCC(=O)Nc2ccc(S(N)(=O)=O)cc2)n(N)c1=O,–,–,–,–,-39,–
CCCCC(=O)N(C)c1c(CC)nc2c(OCC(=O)N3CCOCC3)cccn12,·,–,–,·,-37,·
NS(=O)(=O)c1ccc(O)c(NC(=O)c2ccc([N+](=O)[O-])cc2)c1,–,–,–,–,-57.2,–
O=C1CC(c2ccc(F)cc2)Cc2nc(NCc3ccco3)ncc21 (stereo not given),–,–,-84%,–,–,–
COc1ccc2nc(/C=C/c3cccc(F)c3)sc2c1,·,·,·,·,–,·
CN1CCN(c2nc3c(c(=O)n(C)c(=O)n3C)n2CC(=O)C23CC4CC(CC(C4)C2)C3)CC1,–,–,-82%,·,–,–
CCOC(=O)c1ccc(NC(=O)CC2OCCN(CC)C2=O)cc1 (stereo not given),–,–,-118%,–,–,–
Cc1ccccc1CN(C)CCc1ccccn1,–,–,–,–,-32,–
SMILES,TSHR antag,Glioma ERSR ind,pAkt inh,TCR act,LDHA block,RGS4 inhibitor
COc1ccc(N2C(=O)CC(N3CCOCC3)C2=O)cc1 (stereo not given),–,–,-110%,–,–,–
CCN(CC)S(=O)(=O)c1cccc(-c2nnc(SCc3nnc(-c4ccccc4)o3)n2C)c1,–,–,-99%,–,–,–
COc1ccccc1NC(=O)c1cc(-c2ccco2)nc2ccccc12,·,·,·,·,–,·
c1ccc(OCCCN2CCC(c3nc4ccccc4s3)CC2)cc1,·,·,·,·,–,·
COCCCNC(=O)c1cc(-c2cccs2)nc2ccccc12,·,·,·,·,–,·
O=C1c2cccc3c([N+](=O)[O-])ccc(c23)C(=O)N1c1ccc(Cl)cn1,-89,–,–,–,–,–
CC(=O)Oc1ccc2nc(/C=C/c3ccccc3)oc(=O)c2c1,-78,–,–,–,–,–
Cc1ccc(CN2CCC(CNC(=O)Nc3cn(CC(C)C)c(=O)c4ccccc34)C2)cc1 (stereo not given),·,·,·,·,–,·
O=C(NCC1CCCN(Cc2cccc(C(F)(F)F)c2)C1)c1ccc(F)cc1 (stereo not given),–,–,–,–,–,–
